Experimental findings from article PMC7862700, “An all-to-all approach to the identification of sequence-specific readers for epigenetic DNA modifications on cytosine” are described below.

What all share (assay): DAPPL (digital affinity profiling via proximity ligation, sequencing); 10 mM Tris-HCl pH 7.5, 50 mM NaCl, 1 mM DTT, 4% glycerol, room temperature, 30 min; GST-TFs on glutathione beads, 16-mer random dsDNA library, 0.1% formaldehyde crosslink after washing; high values mean tight binding
Settings in all cases: protein: recombinant; tags: N-terminal GST; dsDNA, one strand shown

In assay [1] the target is T1, FLI1 (Homo sapiens, UniProt Q01543 1-452).
T1 sequence: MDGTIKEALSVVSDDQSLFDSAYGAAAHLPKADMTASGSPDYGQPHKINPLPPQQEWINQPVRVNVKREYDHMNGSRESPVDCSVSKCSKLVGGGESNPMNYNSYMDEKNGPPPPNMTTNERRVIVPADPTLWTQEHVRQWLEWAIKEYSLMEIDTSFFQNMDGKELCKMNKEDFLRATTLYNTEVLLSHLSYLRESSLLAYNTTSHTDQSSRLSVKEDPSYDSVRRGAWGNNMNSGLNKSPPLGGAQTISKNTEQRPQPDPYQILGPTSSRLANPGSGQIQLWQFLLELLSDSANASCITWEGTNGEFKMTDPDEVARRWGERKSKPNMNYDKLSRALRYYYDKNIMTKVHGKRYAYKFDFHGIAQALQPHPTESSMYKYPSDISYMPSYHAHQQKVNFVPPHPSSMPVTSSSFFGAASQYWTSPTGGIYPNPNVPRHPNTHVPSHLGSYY
In short, it runs like this:
(§1)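 Pools of DNA-barcoded human transcription factors, expressed in yeast as GST fusions on glutathione beads and combined with a tag-only sample, were incubated with 200 nmole of a 16-mer random double-stranded DNA library. Incubation took 30 min at room temperature in Tris/NaCl/DTT/glycerol buffer and was followed by washing, 0.1% formaldehyde crosslinking, proximity ligation (BsaI/T4 ligase, 1 h, 37 °C), PCR amplification and sequencing on an Illumina NextSeq500. Binding signal is the ratio of a hexamer's read frequency for a factor to its frequency for the tag-only sample.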

In assay [2] the target is T2, ELK1 (Homo sapiens, UniProt P19419 1-428).
T2 sequence: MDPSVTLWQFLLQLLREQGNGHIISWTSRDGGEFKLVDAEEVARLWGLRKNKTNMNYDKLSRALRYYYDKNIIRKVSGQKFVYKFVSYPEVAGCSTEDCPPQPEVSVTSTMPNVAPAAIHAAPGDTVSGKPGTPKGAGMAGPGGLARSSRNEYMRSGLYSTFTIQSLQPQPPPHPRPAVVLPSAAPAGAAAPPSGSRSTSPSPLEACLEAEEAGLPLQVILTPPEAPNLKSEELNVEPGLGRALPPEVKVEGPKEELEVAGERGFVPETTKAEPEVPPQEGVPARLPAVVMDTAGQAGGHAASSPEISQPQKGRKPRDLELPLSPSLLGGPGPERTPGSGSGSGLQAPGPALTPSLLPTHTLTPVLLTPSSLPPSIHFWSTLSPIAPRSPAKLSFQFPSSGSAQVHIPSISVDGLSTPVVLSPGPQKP
Put shortly: as §1

For assay [3], the target named is T3, GABPA (Homo sapiens, UniProt Q06546 1-454).
T3 sequence: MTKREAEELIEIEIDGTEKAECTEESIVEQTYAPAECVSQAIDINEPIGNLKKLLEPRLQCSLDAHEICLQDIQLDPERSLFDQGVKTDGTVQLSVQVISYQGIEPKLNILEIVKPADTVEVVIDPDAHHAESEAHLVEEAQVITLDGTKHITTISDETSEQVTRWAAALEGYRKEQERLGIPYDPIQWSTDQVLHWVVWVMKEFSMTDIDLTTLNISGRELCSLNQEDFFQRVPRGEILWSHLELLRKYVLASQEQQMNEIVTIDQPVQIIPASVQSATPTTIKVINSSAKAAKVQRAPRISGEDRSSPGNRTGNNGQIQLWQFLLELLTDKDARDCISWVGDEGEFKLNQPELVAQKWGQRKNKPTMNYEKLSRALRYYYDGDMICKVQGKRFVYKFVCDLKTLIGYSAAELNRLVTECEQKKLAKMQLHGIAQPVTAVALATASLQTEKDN
In short, it runs like this:
as §1

Assay [4] has as its target T4, ERG (Homo sapiens, UniProt P11308 1-479).
T4 sequence: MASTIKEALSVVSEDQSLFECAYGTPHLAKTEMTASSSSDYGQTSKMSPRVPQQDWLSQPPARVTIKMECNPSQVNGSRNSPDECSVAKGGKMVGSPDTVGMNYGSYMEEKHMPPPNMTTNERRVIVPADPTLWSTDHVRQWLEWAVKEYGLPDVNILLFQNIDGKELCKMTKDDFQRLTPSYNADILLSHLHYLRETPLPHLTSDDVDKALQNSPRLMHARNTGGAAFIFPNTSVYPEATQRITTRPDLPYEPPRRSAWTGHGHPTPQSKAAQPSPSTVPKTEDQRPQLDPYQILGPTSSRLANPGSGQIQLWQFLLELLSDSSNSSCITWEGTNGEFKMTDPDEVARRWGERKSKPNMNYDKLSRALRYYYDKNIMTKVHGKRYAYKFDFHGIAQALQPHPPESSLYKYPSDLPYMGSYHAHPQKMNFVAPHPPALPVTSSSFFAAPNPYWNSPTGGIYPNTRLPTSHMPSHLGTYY
In short, it runs like this:
as §1

Assay [5] has as its target ELF1 (Homo sapiens, UniProt P32519 1-619). In short, it runs like this:
as §1

For assay [6], the target named is T5, EHF (Homo sapiens, UniProt Q9NZC4 1-300).
T5 sequence: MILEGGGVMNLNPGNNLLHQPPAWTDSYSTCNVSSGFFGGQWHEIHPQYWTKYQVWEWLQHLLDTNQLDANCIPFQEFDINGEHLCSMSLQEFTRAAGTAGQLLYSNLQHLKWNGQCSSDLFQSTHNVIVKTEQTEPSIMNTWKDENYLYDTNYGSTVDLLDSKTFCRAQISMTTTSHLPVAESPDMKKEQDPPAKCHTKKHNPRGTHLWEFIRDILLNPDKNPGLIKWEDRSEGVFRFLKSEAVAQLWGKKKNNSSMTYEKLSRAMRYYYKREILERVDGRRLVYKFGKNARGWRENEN
Put shortly:
as §1

Assay [7] concerns the target SPI1 (Homo sapiens, UniProt P17947 1-270). In short, it runs like this:
as §1

Assay [8] concerns the target SPIB (Homo sapiens, UniProt Q01892 1-262). Put shortly:
as §1

Assay [9] has as its target T6, FEV (Homo sapiens, UniProt Q99581 1-238).
T6 sequence: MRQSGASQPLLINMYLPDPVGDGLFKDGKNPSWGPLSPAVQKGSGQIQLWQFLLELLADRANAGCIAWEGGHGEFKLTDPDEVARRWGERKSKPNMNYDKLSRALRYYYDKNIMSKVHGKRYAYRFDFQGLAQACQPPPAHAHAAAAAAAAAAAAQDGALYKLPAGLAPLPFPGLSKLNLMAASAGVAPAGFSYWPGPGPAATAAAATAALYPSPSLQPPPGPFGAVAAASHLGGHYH
Put shortly: as §1

In assay [10] the target is ETV5 (Homo sapiens, UniProt P41161 1-510). Put shortly: as §1
ETV5, sequence (P41161 whole entry): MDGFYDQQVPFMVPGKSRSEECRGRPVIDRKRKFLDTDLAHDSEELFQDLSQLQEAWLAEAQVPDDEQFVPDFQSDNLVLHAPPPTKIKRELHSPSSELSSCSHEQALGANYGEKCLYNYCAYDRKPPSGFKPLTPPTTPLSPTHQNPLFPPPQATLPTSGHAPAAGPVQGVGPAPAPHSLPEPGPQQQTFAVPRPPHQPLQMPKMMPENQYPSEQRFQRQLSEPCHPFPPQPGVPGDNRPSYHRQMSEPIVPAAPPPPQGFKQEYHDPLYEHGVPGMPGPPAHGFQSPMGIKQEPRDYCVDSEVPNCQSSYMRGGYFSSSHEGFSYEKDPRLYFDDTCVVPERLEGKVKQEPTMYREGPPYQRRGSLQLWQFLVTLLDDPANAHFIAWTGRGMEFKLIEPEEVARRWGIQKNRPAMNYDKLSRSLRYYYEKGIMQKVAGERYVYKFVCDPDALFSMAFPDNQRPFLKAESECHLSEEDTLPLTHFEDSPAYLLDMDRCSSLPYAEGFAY
Assay [11] deals with T7, SPIC (Homo sapiens, UniProt Q8N5J4 1-248).
T7 sequence: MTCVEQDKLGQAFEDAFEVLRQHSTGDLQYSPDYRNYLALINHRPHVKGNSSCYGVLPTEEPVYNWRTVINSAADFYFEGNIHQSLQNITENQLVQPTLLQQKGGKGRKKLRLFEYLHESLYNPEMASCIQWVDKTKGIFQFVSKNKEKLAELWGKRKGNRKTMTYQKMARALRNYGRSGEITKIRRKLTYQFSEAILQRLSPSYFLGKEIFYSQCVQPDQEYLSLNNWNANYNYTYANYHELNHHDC
In short, it runs like this: as §1

Assay [12] deals with ELF4 (Homo sapiens, UniProt Q99607 1-663). Put shortly:
as §1

Assay [13] concerns the target ETV1 (Homo sapiens, UniProt P50549 1-477). Put shortly: as §1
For assay [14], the target named is T8, ERF (Homo sapiens, UniProt P50548 1-548).
T8 sequence: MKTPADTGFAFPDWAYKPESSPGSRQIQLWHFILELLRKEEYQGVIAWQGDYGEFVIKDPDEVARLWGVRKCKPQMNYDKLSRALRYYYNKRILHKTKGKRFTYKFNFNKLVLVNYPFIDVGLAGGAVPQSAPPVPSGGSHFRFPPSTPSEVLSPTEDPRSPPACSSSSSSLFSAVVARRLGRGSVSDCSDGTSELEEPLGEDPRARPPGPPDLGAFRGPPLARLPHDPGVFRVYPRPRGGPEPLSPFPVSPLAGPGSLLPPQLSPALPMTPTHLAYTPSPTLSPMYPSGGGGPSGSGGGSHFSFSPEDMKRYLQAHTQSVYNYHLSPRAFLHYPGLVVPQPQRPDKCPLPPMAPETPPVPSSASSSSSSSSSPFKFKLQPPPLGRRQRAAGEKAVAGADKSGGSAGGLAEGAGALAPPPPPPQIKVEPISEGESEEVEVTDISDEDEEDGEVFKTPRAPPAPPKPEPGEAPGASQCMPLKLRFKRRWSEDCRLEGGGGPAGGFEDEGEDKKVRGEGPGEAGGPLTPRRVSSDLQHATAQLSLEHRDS
In short, it runs like this:
as §1

Assay [15] deals with T9, ETV3L (Homo sapiens, UniProt Q6ZN32 1-361).
T9 sequence: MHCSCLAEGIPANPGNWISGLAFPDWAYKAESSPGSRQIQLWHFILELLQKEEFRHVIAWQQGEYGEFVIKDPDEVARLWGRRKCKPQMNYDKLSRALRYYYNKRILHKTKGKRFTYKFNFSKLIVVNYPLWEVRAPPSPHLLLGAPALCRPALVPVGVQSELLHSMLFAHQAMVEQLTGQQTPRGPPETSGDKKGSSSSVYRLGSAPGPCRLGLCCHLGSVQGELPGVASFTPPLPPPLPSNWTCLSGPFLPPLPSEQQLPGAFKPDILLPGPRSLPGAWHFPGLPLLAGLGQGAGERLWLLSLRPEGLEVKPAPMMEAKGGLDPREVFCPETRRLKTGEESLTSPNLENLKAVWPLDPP
Put shortly: as §1

Assay [16] concerns the target T10, ETS2 (Homo sapiens, UniProt P15036 1-469).
T10 sequence: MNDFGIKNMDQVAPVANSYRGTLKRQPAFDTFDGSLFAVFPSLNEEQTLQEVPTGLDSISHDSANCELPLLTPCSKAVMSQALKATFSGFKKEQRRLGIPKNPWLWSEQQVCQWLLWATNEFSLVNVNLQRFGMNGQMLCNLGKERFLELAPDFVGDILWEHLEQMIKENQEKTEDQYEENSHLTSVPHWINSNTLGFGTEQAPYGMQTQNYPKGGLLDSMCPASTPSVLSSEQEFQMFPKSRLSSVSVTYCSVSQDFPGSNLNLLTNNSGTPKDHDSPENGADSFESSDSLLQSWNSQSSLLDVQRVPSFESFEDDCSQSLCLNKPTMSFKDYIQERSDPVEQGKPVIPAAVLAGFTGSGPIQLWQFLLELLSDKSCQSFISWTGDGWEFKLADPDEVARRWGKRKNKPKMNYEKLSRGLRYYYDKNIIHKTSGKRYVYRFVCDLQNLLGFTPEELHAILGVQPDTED
In short, it runs like this:
as §1

In assay [17] the target is T11, SPDEF (Homo sapiens, UniProt O95238 1-335).
T11 sequence: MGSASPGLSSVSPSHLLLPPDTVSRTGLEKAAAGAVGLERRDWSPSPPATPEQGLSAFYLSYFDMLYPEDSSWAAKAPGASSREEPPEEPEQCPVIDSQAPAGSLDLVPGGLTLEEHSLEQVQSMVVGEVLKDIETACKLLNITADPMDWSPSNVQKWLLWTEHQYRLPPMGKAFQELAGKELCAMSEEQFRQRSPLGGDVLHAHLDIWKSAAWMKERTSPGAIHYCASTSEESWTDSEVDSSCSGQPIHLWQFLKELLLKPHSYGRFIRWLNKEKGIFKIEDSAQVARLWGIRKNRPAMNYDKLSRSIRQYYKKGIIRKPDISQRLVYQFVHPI
Put shortly: as §1

The target in assay [18] is T12, ELF5 (Homo sapiens, UniProt Q9UKW6-2 1-255).
T12 sequence: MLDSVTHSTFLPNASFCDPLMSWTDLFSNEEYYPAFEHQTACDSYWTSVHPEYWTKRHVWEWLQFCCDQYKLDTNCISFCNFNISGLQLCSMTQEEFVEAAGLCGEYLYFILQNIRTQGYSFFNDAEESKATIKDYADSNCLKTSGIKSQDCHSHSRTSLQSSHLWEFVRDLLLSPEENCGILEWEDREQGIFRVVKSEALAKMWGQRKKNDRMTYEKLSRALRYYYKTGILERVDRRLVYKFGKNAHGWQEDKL
In short, it runs like this: as §1

The target of assay [19] is T13, ETV3 (Homo sapiens, UniProt P41162-2 1-143).
T13 sequence: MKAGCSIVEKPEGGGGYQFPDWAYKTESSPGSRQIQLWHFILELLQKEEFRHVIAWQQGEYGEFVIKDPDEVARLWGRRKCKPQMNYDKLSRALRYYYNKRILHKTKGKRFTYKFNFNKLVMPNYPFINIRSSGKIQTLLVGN
In short, it runs like this:
as §1

ETV1, sequence (P50549 whole entry): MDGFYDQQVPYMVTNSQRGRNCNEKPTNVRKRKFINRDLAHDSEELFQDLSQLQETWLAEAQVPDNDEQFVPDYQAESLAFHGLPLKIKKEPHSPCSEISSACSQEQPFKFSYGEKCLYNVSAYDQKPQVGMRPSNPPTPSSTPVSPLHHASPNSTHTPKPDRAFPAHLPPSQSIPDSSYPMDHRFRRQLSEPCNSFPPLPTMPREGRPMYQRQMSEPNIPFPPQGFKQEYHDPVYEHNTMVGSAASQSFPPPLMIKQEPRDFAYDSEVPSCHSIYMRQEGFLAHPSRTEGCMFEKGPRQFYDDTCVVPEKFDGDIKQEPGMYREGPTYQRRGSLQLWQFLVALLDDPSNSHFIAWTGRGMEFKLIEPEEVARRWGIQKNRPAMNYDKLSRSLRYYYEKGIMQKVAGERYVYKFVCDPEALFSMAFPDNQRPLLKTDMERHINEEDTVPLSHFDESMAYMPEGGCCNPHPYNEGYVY
ELF1, sequence (P32519 whole entry): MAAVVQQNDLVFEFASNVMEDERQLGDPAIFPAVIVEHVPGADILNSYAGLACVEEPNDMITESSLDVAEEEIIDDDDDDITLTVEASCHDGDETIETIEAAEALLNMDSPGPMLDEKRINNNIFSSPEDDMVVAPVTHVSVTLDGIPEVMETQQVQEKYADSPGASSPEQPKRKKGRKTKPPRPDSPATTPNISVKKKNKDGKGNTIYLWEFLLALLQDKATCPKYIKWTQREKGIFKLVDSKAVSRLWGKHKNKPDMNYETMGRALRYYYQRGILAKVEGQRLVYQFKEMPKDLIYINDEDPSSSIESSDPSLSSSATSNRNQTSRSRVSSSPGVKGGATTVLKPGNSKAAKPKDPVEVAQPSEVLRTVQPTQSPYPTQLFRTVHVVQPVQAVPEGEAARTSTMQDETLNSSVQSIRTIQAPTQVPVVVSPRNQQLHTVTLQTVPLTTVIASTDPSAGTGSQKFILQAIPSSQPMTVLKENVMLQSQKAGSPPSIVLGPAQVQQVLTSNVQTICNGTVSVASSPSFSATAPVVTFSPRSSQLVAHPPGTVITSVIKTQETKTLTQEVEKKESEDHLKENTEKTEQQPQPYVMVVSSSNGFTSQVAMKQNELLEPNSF
SPIB, sequence (Q01892 whole entry): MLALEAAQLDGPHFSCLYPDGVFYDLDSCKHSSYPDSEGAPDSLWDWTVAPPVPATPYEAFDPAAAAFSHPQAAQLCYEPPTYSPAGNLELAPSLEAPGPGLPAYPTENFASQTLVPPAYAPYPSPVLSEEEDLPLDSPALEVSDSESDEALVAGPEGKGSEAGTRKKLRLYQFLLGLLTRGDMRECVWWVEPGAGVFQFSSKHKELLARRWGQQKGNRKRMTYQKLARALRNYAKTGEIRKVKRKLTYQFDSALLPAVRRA
ELF4, sequence (Q99607 whole entry): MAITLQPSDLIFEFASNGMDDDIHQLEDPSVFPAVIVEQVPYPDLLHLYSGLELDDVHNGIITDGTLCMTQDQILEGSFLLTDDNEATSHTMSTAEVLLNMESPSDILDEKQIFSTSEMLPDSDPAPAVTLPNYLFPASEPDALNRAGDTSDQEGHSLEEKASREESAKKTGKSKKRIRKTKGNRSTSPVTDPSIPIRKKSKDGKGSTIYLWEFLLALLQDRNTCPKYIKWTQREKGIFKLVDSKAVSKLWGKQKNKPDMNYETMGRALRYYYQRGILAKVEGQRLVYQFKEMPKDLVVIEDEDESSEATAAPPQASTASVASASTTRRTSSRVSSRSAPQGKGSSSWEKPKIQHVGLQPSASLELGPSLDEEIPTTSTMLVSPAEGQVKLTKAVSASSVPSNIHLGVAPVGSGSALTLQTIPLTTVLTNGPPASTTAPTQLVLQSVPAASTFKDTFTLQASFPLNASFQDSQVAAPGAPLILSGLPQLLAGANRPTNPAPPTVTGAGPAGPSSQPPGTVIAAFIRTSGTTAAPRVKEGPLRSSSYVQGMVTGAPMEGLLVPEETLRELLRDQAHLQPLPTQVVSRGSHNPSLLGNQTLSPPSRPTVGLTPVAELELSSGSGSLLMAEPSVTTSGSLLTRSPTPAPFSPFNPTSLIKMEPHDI

For GCTGCG, the binding signal in assay [1] was 1.01 fold enrichment (6-mer frequency, TF over GST control); in assay [2], 1.12 fold enrichment (6-mer frequency, TF over GST control); in assay [3], 1.1 fold enrichment (6-mer frequency, TF over GST control); in [4], 1.09 fold enrichment (6-mer frequency, TF over GST control); in assay [5] it was 1.13 fold enrichment (6-mer frequency, TF over GST control); in [6], 1.21 fold enrichment (6-mer frequency, TF over GST control). Also, the binding signal in assay [7] is 1.08 fold enrichment (6-mer frequency, TF over GST control); in assay [8], 1.08 fold enrichment (6-mer frequency, TF over GST control); in [9] it was 1.1 fold enrichment (6-mer frequency, TF over GST control); in assay [10], 1.12 fold enrichment (6-mer frequency, TF over GST control); in assay [11] it was 1.08 fold enrichment (6-mer frequency, TF over GST control); in assay [12], 1.1 fold enrichment (6-mer frequency, TF over GST control). The binding signal is 1.16 fold enrichment (6-mer frequency, TF over GST control) in assay [13]; 1.08 fold enrichment (6-mer frequency, TF over GST control) in assay [14]; 1.13 fold enrichment (6-mer frequency, TF over GST control) in [15]; 1.14 fold enrichment (6-mer frequency, TF over GST control) in assay [16]; 1.02 fold enrichment (6-mer frequency, TF over GST control) in [17]; 1.04 fold enrichment (6-mer frequency, TF over GST control) in assay [18]. In addition, the binding signal in [19] is 1.07 fold enrichment (6-mer frequency, TF over GST control).
